Measured values reported in PubChem BioAssay (NCI).
The panel holds about 83,000 compounds, 20% with a hit somewhere; the sample as a whole holds those more often.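 A percent growth of 40 corresponds to 60% growth inhibition; 0 means no net growth; -100 means all cells died. Active threshold: below 10.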 Activity calls are given as the source filed them.

Tests used:
Test in all cases: NCI-60 one-dose screen, 48 h (100 = growth as untreated, 0 = no growth, -100 = all killed)
Settings in all cases: 10 µM unless noted
HT29 colon = test system: HT29 colon
SNB-75 CNS = test system: SNB-75 CNS
SNB-19 CNS = test system: SNB-19 CNS
U251 CNS = test system: U251 CNS
SK-MEL-5 melanoma = test system: SK-MEL-5 melanoma
UACC-62 melanoma = test system: UACC-62 melanoma
LOX IMVI melanoma = test system: LOX IMVI melanoma
SK-MEL-28 melanoma = test system: SK-MEL-28 melanoma
SK-MEL-2 melanoma = test system: SK-MEL-2 melanoma

Measured: growth

COc1ccc2c(c1)C(=O)/C(=C/c1cccc(OCC(=O)c3ccccc3)c1)CC2
inactive: HT29 colon 80.9% | SNB-75 CNS 112% | SNB-19 CNS 100% | U251 CNS 76.9% | SK-MEL-5 melanoma 39.3% | UACC-62 melanoma 70.2% | LOX IMVI melanoma 70.3% | SK-MEL-28 melanoma 106% | SK-MEL-2 melanoma 67.3%

O=c1ccn(C2OC(CO)C(O)C2F)c(=O)[nH]1 (centres undefined)
inactive: HT29 colon 104% | SNB-75 CNS 93% | SNB-19 CNS 101% | U251 CNS 113% | SK-MEL-5 melanoma 107% | UACC-62 melanoma 92.4% | LOX IMVI melanoma 106% | SK-MEL-28 melanoma 116% | SK-MEL-2 melanoma 119%

COc1ccc(OC)c(NC(=O)c2cc3oc4ccccc4c3cc2O)c1
inactive: HT29 colon 100% | SNB-75 CNS 84% | SNB-19 CNS 92.7% | U251 CNS 120% | SK-MEL-5 melanoma 91.1% | UACC-62 melanoma 79.7% | LOX IMVI melanoma 109% | SK-MEL-28 melanoma 101% | SK-MEL-2 melanoma 96.1%

Cc1cc(C)n2nc(SCC(=O)Nc3sc4c(c3C(N)=O)CCC4)nc2n1
inactive: HT29 colon 123% | SNB-75 CNS 115% | SNB-19 CNS 102% | U251 CNS 99.3% | SK-MEL-5 melanoma 99% | UACC-62 melanoma 80.5% | LOX IMVI melanoma 105% | SK-MEL-28 melanoma 137% | SK-MEL-2 melanoma 65%

N#Cc1ccc(NC(=O)Nc2ccc(Oc3ccc(NC(=O)Nc4ccc(C#N)cc4)cc3)cc2)cc1
active: SK-MEL-2 melanoma -19.6%
inactive: HT29 colon 37.4% | SNB-75 CNS 70.1% | SNB-19 CNS 30.7% | U251 CNS 27.7% | SK-MEL-5 melanoma 31.2% | UACC-62 melanoma 11.2% | LOX IMVI melanoma 35.4% | SK-MEL-28 melanoma 51%

COc1cccc(-c2nnc(N)o2)c1
inactive: HT29 colon 100% | SNB-75 CNS 106% | SNB-19 CNS 102% | U251 CNS 97.8% | SK-MEL-5 melanoma 99.3% | UACC-62 melanoma 99.5% | LOX IMVI melanoma 94.7% | SK-MEL-28 melanoma 104% | SK-MEL-2 melanoma 107%
